# Experimental data as given in the supplement of paper PMC4840960.
# Structures can show the parent of a compound that is named as a salt.
# Test system: E18 rat cortical neuron-glia co-culture
# Assay: myelination (MBP fiber length per Olig2+ nucleus), % of 1 µM DAPT response (DMSO = 0) (% of DAPT); higher = more myelination, active = 50 or more
# Conditions: 5 µM; treatment time: 8 days (DIV5-DIV13)
# Method in brief: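 Library compounds at 1 or 5 µM in myelination medium were applied from DIV5 to DIV13 to papain-dissociated E18 rat cortical co-cultures seeded at 20,000 cells/well on poly-d-lysine/laminin 96-well plates. Fixed cells (4 % paraformaldehyde) were immunostained for MBP and Olig2 with DAPI, and four 10X fields were analysed in each duplicate well. Continuous straight MBP fiber length per Olig2+ nucleus was set to 0 for 0.1 % DMSO and to 100 for a 1 µM positive control.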
row,SMILES,myelination
1,c1cncc([C@@H]2CCCN2)c1 [Nornicotine],-19 (inactive)
2,Cc1ccc(-c2nc3ccc(C)cn3c2CC(=O)N(C)C)cc1 [Zolpidem],-13.3 (inactive)
3,Cc1ncc2n1-c1ccc(Cl)cc1C(c1ccccc1F)=NC2 [Midazolam],31.1 (inactive)
4,CCCN1C[C@H](CSC)C[C@@H]2c3cccc4[nH]cc(c34)C[C@H]21 [Pergolide],-24.9 (inactive)
5,C[C@]12CCC(=O)C=C1CC[C@@H]1[C@@H]2CC[C@@]2(C)[C@H]1CC[C@]2(C)O [Methyltestosterone],-17.2 (inactive)
6,c1ccc2c(c1)Nc1ccccc1S2 [Phenothiazine],-5.33 (inactive)
7,C#CCN(C)[C@H](C)Cc1ccccc1 [Selegiline],-0.224 (inactive)
8,C[C@]12CC[C@H]3[C@@H](CCC4=CC(=O)CC[C@@H]43)[C@@H]1CC[C@@H]2O [Nandrolone],-16.8 (inactive)
9,CC(C)c1cccc(C(C)C)c1O [Propofol],-2.27 (inactive)
10,C=C1C[C@@H]2[C@H](CC[C@]3(C)C(=O)CC[C@@H]23)[C@@]2(C)C=CC(=O)C=C12 [Exemestane],-11.8 (inactive)
11,CCCC(C)(COC(N)=O)COC(=O)NC(C)C (configuration not stated) [Carisoprodol],-11.9 (inactive)
12,c1ccc(Cn2ccnc2)cc1 [1-Benzylimidazole],-0.886 (inactive)
13,C[C@]12CC[C@H](O)CC1=CC[C@@H]1[C@@H]2CC[C@]2(C)C(=O)CC[C@@H]12 [Dehydroepiandrosterone],-6.07 (inactive)
14,CC[C@]1(O)CC[C@H]2[C@@H]3CCC4=CCCC[C@@H]4[C@H]3CC[C@@]21C [Ethylestrenol],204 (active)
15,COc1ccc2c(c1)[C@]13CCCC[C@@H]1[C@H](C2)N(C)CC3 [Dextromethorphan],1.54 (inactive)
16,COc1cc([C@@H]2c3cc4c(cc3[C@H](O)[C@H]3COC(=O)[C@H]23)OCO4)cc(OC)c1OC [Podophyllotoxin],-15.8 (inactive)
17,CCOC(=O)c1cncn1[C@H](C)c1ccccc1 [Etomidate],6.64 (inactive)
18,C[N+]1(CCC(C(N)=O)(c2ccccc2)c2ccccc2)CCCCC1 [Fenpiverinium],191
19,CN1CC[C@]23CCCC[C@H]2[C@H]1Cc1ccc(O)cc13 [Levorphanol],-51.1 (inactive)
20,CC(NC(C)(C)C)C(=O)c1cccc(Cl)c1 (configuration not stated) [Bupropion],-31.8 (inactive)
21,CN1CC[C@@H](c2ccc(F)cc2)[C@H](COc2ccc3c(c2)OCO3)C1 [N-Methylparoxetine],-60.5 (inactive)
22,CN1[C@@H]2CC[C@H]1C[C@@H](OC(=O)[C@H](CO)c1ccccc1)C2 [Hyoscyamine],-12.5 (inactive)
23,CNCC(O)c1ccc(O)cc1 (configuration not stated) [Synephrine],-10.5 (inactive)
24,Oc1ccc2c3c1O[C@H]1[C@@H](O)CC[C@@]4(O)[C@@H](C2)N(CC2CCC2)CC[C@]314 [Nalbufina],-7.9 (inactive)
25,CC(C)CC(N(C)C)C1(c2ccc(Cl)cc2)CCC1 (configuration not stated) [Sibutramine],-0.392 (inactive)
26,CN1CC[C@]2(c3cccc(O)c3)Cc3nc4ccccc4cc3C[C@H]2C1,2.91 (inactive)
27,FC(F)(F)c1cccc(N2CCNCC2)c1 [1-(3-trifluoromethylphenyl)piperazine hydrochloride (TFMPP)],-32.7 (inactive)
